Bioassay records: PubChem, National Center for Advancing Translational Sciences (NCATS)
This is a sample that favours compounds with a hit; in the whole collection about 11% have one here.
BAZ2B block: qHTS Assay for Inhibitors of BAZ2B; Bromodomain adjacent to zinc finger domain protein 2B (Homo sapiens), Q9UIF8; AlphaScreen BAZ2B-H3K14Ac peptide displacement; Potency, µM (titrated, usually from 114 µM), usual class: inhibitors; 360,000 compounds, 4.4% hits; AID 504333, 2011; further: nearly all actives have a fitted effect of over 60% in size
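AlphaScreen displacement of biotin-H3(5-23)K14Ac peptide (50 nM final) from BAZ2B (50 nM final) in PBS pH 7.4, 0.01% Tween-20; complex preformed 30 min RT, then compounds (top 110 uM) 30 min RT, beads 20 min dark.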
G9a inh: qHTS Assay for Inhibitors of Histone Lysine Methyltransferase G9a. Histone-lysine N-methyltransferase EHMT2 (Homo sapiens), Q96KQ7. G9a H3K9 monomethylation, AlphaScreen, 2 h. Potency, µM (top dose mostly 102 µM), hits mostly inhibitors. 350,000 compounds, 8.8% hits. AID 504332, 2011; further: nearly all actives have a fitted effect of over 75% in size
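Using a bead-based AlphaScreen, monomethylated H3K9 product from 2 h room-temperature reactions (G9a 20 nM, peptide 500 nM, SAM 20 uM) was detected with 0.5 ug/mL rabbit anti-H3K9me1 antibody.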
HP1b chromo inh: HTS for Inhibitors of HP1-beta Chromodomain Interactions with Methylated Histone Tails. AlphaScreen HP1-beta / biotin-H3K9me3 peptide binding. 390,000 compounds, 0.56% hits. Potency, µM (doses to about 114 µM), actives largely listed as inhibitors. Chromobox protein homolog 1 (Homo sapiens), P83916; further: nearly all actives have a fitted effect of over 70% in size
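Compound inhibition of the preformed complex between 50 nM HP1-beta and 50 nM biotinylated H3K9me3 peptide was read by AlphaScreen. Buffer was PBS pH 7.4 with 0.01% Tween-20. Incubations ran 30 min at room temperature, with 10 ug/mL donor/acceptor beads.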
L3MBTL1 block: qHTS Assay for the Inhibitors of L3MBTL1 | 230,000 compounds, 0.66% hits | Potency, µM (series often up to 57.1 µM), hits mostly inhibitors | AlphaScreen L3MBTL1–H3K9me1 peptide binding | Lethal(3)malignant brain tumor-like protein 1 (Homo sapiens), Q9Y468 | AID 485360, 2010; further: nearly all actives have a fitted effect of over 60% in size
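Read-out is AlphaScreen signal from streptavidin donor and nickel chelate acceptor beads (10 ug/mL final each) bridging L3MBTL1 (50 nM) and biotinylated K9-monomethylated H3(1-15) peptide (75 nM), after 30 min compound exposure at room temperature.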
PI5P4Ka inh: qHTS for Inhibitors of phosphatidylinositol 5-phosphate 4-kinase (PI5P4K). Phosphatidylinositol 5-phosphate 4-kinase type-2 alpha (Homo sapiens), P48426. max response, %. PI5P4Kalpha enzyme, ADP-Glo luminescence, 60 min; hits give low values. 330,000 compounds, 1.2% hits; active means max response of -50% or lower; inconclusive means between -30% and -50%; inactive means -30% or higher; further: value at the top dose of about 77 µM
Target sequence (P48426 whole entry, looked up): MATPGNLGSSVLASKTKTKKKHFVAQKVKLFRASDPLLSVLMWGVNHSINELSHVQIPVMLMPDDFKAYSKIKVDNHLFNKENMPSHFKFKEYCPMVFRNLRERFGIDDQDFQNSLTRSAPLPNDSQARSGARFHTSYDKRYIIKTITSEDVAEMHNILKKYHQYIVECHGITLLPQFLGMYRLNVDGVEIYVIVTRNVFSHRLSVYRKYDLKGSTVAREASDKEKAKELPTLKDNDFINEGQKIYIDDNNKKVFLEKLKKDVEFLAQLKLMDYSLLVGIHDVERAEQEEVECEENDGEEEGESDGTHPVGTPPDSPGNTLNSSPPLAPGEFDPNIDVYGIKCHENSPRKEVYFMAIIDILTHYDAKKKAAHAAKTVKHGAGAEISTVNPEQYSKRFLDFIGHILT
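Enzyme plus substrate dispensed, test compounds pinned in, then ATP (5 microM final) added. After 60 min at RT, ADP-Glo reagent 1 for 45 min and reagent 2 for 30 min preceded luminescence imaging.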
JMJD2A Tudor: qHTS Assay for Inhibitors of JMJD2A-Tudor Domain; Lysine-specific demethylase 4A (Homo sapiens), O75164; AlphaScreen JMJD2A-Tudor / H3K4me3 peptide binding; Potency, µM (highest dose often 114 µM), most hits filed as inhibitors; 390,000 compounds, 4.4% hits; AID 504339, 2011; further: nearly all actives have a fitted effect of over 50% in size
A number is an active result; 0 = inactive; ? = inconclusive; - = no result shown; [ ] = another dose, or the depositor's remark. Unless noted, the call rests on the fitted dose curve; in most records, active means well fitted inhibition curve with a large enough effect; inconclusive means small, poorly fitted or top-dose-only effect; inactive means no such curve, though single readings can be large or run the other way.

SMILES	BAZ2B block	G9a inh	HP1b chromo inh	L3MBTL1 block	PI5P4Ka inh	JMJD2A Tudor
CN1CCN(C(c2ccc(C(F)(F)F)cc2)c2ccc3cccnc3c2O)CC1 (centres undefined)	40µM	7.9µM	?	-	?	56µM
O=Cc1ccc(N2N=C(c3ccccc3)CC2c2ccccc2)cc1 (centres undefined)	0	0	0	-	0	0
COc1ccccc1-n1nnnc1SCC(=O)Nc1oc(C)c2c(C)n[nH]c(=O)c12	0	11.2µM	0	0	0	0
Cc1ccccc1/C=C/C1=NCCN1	?	30µM	?	0	0	20µM
O=C(CSc1nc2cccnc2n1Cc1ccccc1)N1CCCC1	0	0	?	0	0	31.6µM
O=C(Oc1ccccc1F)c1nc(SCc2ccccc2F)ncc1Cl	0	0	0	-	-	0
O=C(/C=C/c1ccco1)Oc1ccc(C(=S)N2CCOCC2)cc1	0	?	0	-	?	17.8µM
Cc1ccccc1NC(=O)Cc1nnc(SCC(=O)Nc2ccccc2)n1C	0	0	0	0	0	0
CC(=O)Nc1ccc(NC(=O)N2CCOCC2)cc1	-	-	-	-	0	-
CCc1cc(-c2n[nH]c(C)c2-c2nc3ccccc3n2C)c(O)c(CN2CCN(C)CC2)c1O	?	45µM	0	0	-	?
OC(Cn1ccnc1)c1ccc(Cl)cc1Cl (centres undefined)	0	?	0	0	0	0
CCN(CC)S(=O)(=O)c1ccc2c(c1)N(CC(=O)Nc1c(C)cc(C)cc1C)C(=O)CS2	0	0	0	-	-	0
O=c1c(-c2n[nH]c(=S)n2-c2ccccc2)cccn1Cc1cccc(Cl)c1	0	3.55µM	0	0	0	28.2µM
O=C1CN(C(=O)COc2ccc(Cl)cc2)C(c2ccc(F)cc2)c2cc(Br)ccc2N1 (centres undefined)	0	0	0	-	-	0
N/C(=N\OC(=O)Cc1ccccc1[N+](=O)[O-])c1ccccn1	56µM	?	0	0	0	?
CCc1ccc(/C=C2/C(=O)N(C)C(=S)N2CC(=O)OC)s1	0	35.5µM	0	0	0	0
CCOC(=O)c1ccccc1NC(=O)CSc1cn(CC(=O)N2CCCCC2)c2ccccc12	0	0	0	-	-	0
CCCCc1nn2c(=O)cc(COC(=O)c3ccco3)nc2s1	0	0	0	-	-	0
CC(C)N1CCc2c(sc(NC(=O)c3ccc(S(=O)(=O)N4CCOCC4)cc3)c2C#N)C1	0	32µM	0	0	0	0
Cc1ccc(OCC(=O)Nc2cccc(C(=O)OCc3cc(=O)n4cc(C)sc4n3)c2)cc1	0	0[12.7 µM]	0	-	-	0
Cc1c(N=C2C=CC(=O)c3ccccc32)c(=O)n(-c2ccccc2)n1C	28µM	35µM	10µM	-	-62	45µM
C=CCOc1ccc(C2C(C(=O)c3ccco3)=C(O)C(=O)N2c2nnc(C)s2)cc1 (centres undefined)	79µM	0[12.7 µM]	0	0	0	28µM
O=C(CSc1cccc[n+]1[O-])Nc1ccc2c(c1)OCO2	0	50µM	0	0	0	0
Cn1c(CNC(=O)CSc2nc(-c3cccc(Cl)c3)nc3cc(=O)[nH]n23)nc2ccccc21	0	0	0	-	-	0
CCC1(C)Cc2ccccc2/C(=C/C(=O)N2CCCCC2)N1 (centres undefined)	?	39.8µM	0	0	0	?
O=C(CSc1nnc(-c2ccncc2)n1-c1ccccc1)Nc1ccc(Br)cc1	0	0	0	-	-	0
Cn1cccc1-c1cc(C(=O)N2CCc3c([nH]c4ccccc34)C2c2ccccn2)[nH]n1 (centres undefined)	35.5µM	35.5µM	?	0	0	50.1µM
Cc1ccc2nc(N(CCCN(C)C)C(=O)c3cc(-c4cccs4)nc4ccccc34)sc2c1	25.1µM	39.8µM	?	-	0	14.1µM
Cc1ccc2cc(C(c3nnnn3CC3CCCO3)N3CCc4ccccc4C3)c(=O)[nH]c2c1 (centres undefined)	0	?	0	0[11.4 µM]	0	0
